About 7,900 targets were measured; listed, in parts, are those with a hit and a random draw of the rest. About 0.6% of all pairs of compound and target were hits.
Legend:
Assay in all cases: log2 fold change, soluble protein after heating vs DMSO (PISA); higher = thermal stabilisation; K562 cells, 10 uM, 30 min; active = over 0.2 and 3.5 SD of the protein, either way, in both replicates (recomputed)
[1] = compound: CN1CCN(CCOc2cc(OC3CCOCC3)c3c(Nc4c(Cl)ccc5c4OCO5)ncnc3c2)CC1 [saracatinib]
Method in brief: (§1)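 Aliquots of K562 cells (2×10^6 cells/mL) treated with 10 μM compound for 30 min were heated for 3 min over 48°C-58°C. After pooling and extraction in PBS with 0.5% NP-40 at 4°C, soluble protein from a 21,000xg, 90 min spin was quantified by TMTpro 16plex LC-MS/MS with channel sums equalised. Thermal stability is expressed against control samples, from duplicates, as a log2 fold change.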

[2] = compound: CN1CCN(c2nc(C3=C(c4c[nH]c5ccccc45)C(=O)NC3=O)c3ccccc3n2)CC1 [sotrastaurin]
Method in brief: as §1

[3] = compound: CN1CC[C@H](c2c(O)cc(O)c3c(=O)cc(-c4ccccc4Cl)oc23)[C@H](O)C1 [alvocidib]
Method in brief: as §1

[4] = compound: CN1CCc2c(c3ccccc3n2Cc2ccc(C(=O)NO)cc2)C1 [Tubastatin A]
Method in brief: as §1

[5] = compound: CNC(=O)C1=CC=CC=C1NC2=NC(=NC=C2Cl)NC3=C(C=C(C=C3)N4CCOCC4)OC
Method in brief: as §1

[6] = compound: CNC(=O)c1ccc(Nc2ncc(C(F)(F)F)c(NCc3nccnc3N(C)S(C)(=O)=O)n2)cc1 [defactinib]
Method in brief: as §1

[7] = compound: CNCc1ccc(-c2[nH]c3cc(F)cc4c3c2CCNC4=O)cc1 [rucaparib]
Method in brief: as §1

[8] = compound: CNc1nc(-c2ccc3c(N)n[nH]c3c2)cc(N2C[C@@H](C(=O)NC3CCCCC3)CC[C@H]2C)n1
Method in brief: as §1

[9] = compound: COC(=O)N[C@@H](C)CNc1nccc(-c2cn(C(C)C)nc2-c2cc(Cl)cc(NS(C)(=O)=O)c2F)n1 [encorafenib]
Method in brief: as §1

[10] = compound: COC(=O)[C@H](CCSC)NC(=O)C1=C(C=C(C=C1)NC[C@H](CS)N)C2=CC=CC=C2
Method in brief: as §1

Measured: log2 fold change

WDCP (UniProt Q9H6R7)
UniProt Q9H6R7, sequence (Q9H6R7 whole entry, looked up): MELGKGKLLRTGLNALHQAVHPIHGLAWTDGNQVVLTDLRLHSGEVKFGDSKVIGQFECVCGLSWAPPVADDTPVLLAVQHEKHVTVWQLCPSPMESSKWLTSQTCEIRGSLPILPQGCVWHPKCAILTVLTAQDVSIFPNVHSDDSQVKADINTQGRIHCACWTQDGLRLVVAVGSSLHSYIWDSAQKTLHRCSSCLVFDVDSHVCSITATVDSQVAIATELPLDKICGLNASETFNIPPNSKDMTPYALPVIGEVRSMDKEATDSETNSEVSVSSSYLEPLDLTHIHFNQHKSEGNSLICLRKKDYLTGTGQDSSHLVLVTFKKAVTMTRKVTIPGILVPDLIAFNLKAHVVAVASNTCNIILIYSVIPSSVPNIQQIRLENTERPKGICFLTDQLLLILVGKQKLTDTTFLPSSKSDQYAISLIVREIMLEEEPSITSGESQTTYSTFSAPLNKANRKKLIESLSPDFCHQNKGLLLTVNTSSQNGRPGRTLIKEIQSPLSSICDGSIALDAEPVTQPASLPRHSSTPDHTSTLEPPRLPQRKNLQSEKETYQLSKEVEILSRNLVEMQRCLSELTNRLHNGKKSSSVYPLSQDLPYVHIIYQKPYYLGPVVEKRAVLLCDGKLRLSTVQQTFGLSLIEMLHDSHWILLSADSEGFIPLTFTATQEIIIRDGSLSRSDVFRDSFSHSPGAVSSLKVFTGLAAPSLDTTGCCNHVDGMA
inactive: [1] -0.039 | [2] -0.034 | [3] 0.054 | [4] -0.032 | [5] 0 | [6] -0.016 | [7] 0.14 | [8] -0.02 | [9] 0.043 | [10] -0.006

VPS28 (UniProt Q9UK41)
UniProt Q9UK41, sequence (Q9UK41 whole entry, looked up): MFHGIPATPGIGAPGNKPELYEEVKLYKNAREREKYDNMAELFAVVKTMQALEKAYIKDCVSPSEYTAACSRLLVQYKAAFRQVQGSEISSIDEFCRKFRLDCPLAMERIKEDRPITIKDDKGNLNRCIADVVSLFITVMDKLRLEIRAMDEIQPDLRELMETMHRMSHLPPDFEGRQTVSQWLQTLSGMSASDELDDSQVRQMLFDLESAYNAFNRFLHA
inactive: [1] -0.101 | [2] -0.078 | [3] -0.135 | [4] 0.072 | [5] 0.043 | [6] -0.172 | [7] -0.044 | [8] -0.046 | [9] 0.082 | [10] -0.033

UBE2Q1 (UniProt Q7Z7E8)
UniProt Q7Z7E8, sequence (Q7Z7E8 whole entry, looked up): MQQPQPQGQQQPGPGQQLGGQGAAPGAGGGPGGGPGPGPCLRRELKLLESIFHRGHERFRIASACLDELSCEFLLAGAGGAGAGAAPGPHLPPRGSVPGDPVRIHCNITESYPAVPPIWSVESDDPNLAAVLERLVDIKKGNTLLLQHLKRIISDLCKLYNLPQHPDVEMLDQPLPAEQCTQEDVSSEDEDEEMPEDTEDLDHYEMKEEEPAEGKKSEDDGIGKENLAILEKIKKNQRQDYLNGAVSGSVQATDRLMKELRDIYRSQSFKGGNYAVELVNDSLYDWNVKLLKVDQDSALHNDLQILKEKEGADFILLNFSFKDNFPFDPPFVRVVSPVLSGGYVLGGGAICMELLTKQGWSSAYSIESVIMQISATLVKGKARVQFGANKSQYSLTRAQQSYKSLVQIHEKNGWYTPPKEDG
inactive: [1] -0.023 | [2] -0.001 | [3] -0.069 | [4] 0.027 | [5] 0.05 | [6] -0.143 | [7] -0.008 | [8] 0.048 | [9] 0.04 | [10] -0.017

TNNC2 (UniProt P02585)
UniProt P02585, sequence (P02585 whole entry, looked up): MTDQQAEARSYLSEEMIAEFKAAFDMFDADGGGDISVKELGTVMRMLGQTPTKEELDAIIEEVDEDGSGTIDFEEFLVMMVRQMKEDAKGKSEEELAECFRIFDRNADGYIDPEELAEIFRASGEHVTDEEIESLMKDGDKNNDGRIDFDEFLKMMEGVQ
inactive: [1] 0.007 | [2] 0.095 | [3] -0.009 | [4] -0.139 | [5] -0.035 | [6] 0.012 | [7] -0.025 | [8] -0.056 | [9] -0.049 | [10] 0.037

VPS18 (UniProt Q9P253)
inactive: [1] -0.034 | [2] -0.156 | [3] -0.118 | [4] -0.052 | [5] -0.003 | [6] -0.068 | [7] 0.099 | [8] 0.029 | [9] 0.031 | [10] -0.076

TSFM (UniProt P43897)
inactive: [1] 0.057 | [2] -0.157 | [3] -0.132 | [4] 0.063 | [5] 0.021 | [6] -0.166 | [7] -0.001 | [8] -0.073 | [9] 0.167 | [10] -0.082

UNC119B (UniProt A6NIH7)
inactive: [1] -0.076 | [2] 0.013 | [3] -0.206 | [4] 0.124 | [5] -0.031 | [6] -0.064 | [7] 0.133 | [8] 0.316 | [9] 0.026 | [10] -0.048

TXN2 (UniProt Q99757)
UniProt Q99757, sequence (Q99757 whole entry, looked up): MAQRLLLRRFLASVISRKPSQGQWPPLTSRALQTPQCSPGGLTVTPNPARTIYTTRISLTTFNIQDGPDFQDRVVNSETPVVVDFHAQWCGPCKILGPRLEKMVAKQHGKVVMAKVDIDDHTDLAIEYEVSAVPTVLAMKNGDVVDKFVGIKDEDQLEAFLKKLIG
inactive: [1] 0.004 | [2] 0.04 | [3] -0.058 | [4] 0.004 | [5] 0.17 | [6] 0.031 | [7] -0.003 | [8] -0.034 | [9] 0.001 | [10] 0.068

U2AF2 (UniProt P26368)
UniProt P26368, sequence (P26368 whole entry, looked up): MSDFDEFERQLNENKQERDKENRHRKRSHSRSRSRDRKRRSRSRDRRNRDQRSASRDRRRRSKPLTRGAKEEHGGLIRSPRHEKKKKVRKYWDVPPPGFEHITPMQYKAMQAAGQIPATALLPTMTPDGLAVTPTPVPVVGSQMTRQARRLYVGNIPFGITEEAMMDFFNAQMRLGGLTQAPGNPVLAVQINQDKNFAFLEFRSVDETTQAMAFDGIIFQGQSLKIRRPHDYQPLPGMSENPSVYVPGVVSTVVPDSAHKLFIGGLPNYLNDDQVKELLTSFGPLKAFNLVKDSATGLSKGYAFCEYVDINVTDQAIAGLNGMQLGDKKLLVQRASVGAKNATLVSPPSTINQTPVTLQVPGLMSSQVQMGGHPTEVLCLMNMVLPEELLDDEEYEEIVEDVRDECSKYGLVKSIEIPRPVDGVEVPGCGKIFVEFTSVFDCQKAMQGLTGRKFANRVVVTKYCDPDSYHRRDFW
inactive: [1] 0.022 | [2] 0.056 | [3] -0.038 | [4] -0.007 | [5] -0.181 | [6] -0.035 | [7] 0.163 | [8] -0.037 | [9] -0.037 | [10] 0.001

WDHD1 (UniProt O75717)
UniProt O75717, sequence (O75717 whole entry, looked up): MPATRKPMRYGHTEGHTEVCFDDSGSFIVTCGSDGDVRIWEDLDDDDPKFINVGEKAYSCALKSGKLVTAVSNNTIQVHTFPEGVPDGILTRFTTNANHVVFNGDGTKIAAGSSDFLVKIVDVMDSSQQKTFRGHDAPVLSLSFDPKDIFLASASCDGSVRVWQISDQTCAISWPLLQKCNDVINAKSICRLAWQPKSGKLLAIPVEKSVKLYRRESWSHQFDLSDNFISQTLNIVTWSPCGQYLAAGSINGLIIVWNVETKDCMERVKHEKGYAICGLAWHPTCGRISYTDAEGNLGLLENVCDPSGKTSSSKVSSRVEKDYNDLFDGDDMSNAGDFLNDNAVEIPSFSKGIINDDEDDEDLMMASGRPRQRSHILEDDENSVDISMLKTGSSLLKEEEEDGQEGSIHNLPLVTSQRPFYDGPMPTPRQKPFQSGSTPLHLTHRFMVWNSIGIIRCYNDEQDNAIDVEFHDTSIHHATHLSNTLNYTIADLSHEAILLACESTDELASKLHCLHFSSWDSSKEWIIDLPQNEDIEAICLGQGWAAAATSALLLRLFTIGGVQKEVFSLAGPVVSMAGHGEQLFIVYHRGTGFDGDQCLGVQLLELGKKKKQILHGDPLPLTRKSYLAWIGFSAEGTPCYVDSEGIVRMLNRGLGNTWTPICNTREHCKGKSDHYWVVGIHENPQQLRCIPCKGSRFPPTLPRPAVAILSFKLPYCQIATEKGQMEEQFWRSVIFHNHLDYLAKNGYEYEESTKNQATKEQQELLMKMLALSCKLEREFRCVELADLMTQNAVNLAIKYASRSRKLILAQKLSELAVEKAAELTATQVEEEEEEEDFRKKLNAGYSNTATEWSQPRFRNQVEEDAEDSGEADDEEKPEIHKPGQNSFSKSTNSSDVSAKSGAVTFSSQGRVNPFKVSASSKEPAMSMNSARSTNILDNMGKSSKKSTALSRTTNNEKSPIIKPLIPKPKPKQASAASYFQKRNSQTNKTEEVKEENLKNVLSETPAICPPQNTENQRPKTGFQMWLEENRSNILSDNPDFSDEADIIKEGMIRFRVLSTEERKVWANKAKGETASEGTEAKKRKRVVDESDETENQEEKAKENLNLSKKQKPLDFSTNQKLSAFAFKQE
inactive: [1] -0.027 | [2] -0.067 | [3] -0.135 | [4] 0.079 | [5] 0.075 | [6] -0.201 | [7] -0.06 | [8] 0 | [9] 0.119 | [10] -0.022

WDR41 (UniProt Q9HAD4)
UniProt Q9HAD4, sequence (Q9HAD4 whole entry, looked up): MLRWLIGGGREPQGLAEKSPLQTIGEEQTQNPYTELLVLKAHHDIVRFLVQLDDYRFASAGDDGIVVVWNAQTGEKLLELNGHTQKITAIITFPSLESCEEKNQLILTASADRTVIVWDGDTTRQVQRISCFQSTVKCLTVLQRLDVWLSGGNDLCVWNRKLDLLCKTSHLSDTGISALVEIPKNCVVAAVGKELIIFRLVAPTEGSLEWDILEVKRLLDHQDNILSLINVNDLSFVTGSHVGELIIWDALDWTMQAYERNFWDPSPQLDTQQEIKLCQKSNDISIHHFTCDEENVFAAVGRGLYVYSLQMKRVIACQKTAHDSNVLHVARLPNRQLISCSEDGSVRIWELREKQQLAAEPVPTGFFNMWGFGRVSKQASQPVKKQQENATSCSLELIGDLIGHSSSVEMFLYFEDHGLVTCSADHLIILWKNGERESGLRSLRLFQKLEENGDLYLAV
inactive: [1] 0.071 | [2] -0.037 | [3] -0.014 | [4] -0.054 | [5] -0.046 | [6] -0.007 | [7] 0.015 | [8] -0.031 | [9] 0.008 | [10] 0.036

UBE2J2 isoform 3 (UniProt Q8N2K1)
UniProt Q8N2K1, sequence (Q8N2K1 whole entry, looked up): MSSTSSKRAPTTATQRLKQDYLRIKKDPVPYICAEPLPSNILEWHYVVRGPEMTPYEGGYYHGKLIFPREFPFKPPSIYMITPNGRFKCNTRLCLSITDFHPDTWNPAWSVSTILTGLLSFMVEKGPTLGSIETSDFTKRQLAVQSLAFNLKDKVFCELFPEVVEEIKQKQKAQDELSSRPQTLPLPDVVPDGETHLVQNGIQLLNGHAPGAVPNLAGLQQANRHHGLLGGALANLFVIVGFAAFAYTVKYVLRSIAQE
inactive: [1] 0.07 | [2] 0.044 | [3] -0.226 | [4] 0.091 | [5] -0.114 | [6] -0.061 | [7] 0.081 | [8] 0.055 | [9] 0.014 | [10] -0.053

UBE3D (UniProt Q7Z6J8)
UniProt Q7Z6J8, sequence (Q7Z6J8 whole entry, looked up): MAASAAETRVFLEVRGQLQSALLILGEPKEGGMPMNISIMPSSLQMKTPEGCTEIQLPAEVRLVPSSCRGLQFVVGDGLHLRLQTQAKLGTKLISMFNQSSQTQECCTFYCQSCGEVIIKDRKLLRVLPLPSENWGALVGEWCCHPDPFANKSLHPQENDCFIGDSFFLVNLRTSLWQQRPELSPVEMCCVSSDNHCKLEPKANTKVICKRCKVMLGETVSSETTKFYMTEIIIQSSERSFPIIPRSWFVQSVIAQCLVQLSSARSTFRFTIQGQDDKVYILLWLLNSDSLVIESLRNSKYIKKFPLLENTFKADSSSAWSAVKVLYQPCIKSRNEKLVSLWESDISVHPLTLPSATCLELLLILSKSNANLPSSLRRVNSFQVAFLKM
inactive: [1] 0.027 | [2] -0.007 | [3] -0.059 | [4] -0.043 | [5] -0.058 | [6] -0.003 | [7] 0.161 | [8] -0.064 | [9] 0.005 | [10] -0.108

UPF3B (UniProt Q9BZI7)
UniProt Q9BZI7, sequence (Q9BZI7 whole entry, looked up): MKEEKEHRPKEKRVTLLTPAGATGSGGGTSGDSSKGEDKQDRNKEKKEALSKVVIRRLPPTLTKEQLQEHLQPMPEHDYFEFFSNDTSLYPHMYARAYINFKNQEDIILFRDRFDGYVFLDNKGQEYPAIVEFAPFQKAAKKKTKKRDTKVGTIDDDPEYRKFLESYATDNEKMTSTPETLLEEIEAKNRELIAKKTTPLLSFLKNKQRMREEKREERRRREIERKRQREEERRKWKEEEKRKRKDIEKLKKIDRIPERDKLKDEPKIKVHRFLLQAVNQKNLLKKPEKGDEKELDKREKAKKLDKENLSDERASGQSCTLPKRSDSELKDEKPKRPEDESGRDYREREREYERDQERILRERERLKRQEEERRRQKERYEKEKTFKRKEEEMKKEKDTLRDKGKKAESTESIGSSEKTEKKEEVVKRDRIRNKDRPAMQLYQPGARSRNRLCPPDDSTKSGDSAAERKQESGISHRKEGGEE
inactive: [1] -0.099 | [2] 0.002 | [3] 0.423 | [4] 0.114 | [5] 0.045 | [6] 0.413 | [7] 0.286 | [8] 0.035 | [9] 0.108 | [10] 0.007

WDR11 (UniProt Q9BZH6)
active: [7] -0.382
inactive: [1] -0.079 | [2] 0.059 | [3] 0.06 | [4] -0.029 | [5] -0.021 | [6] 0.016 | [8] -0.052 | [9] -0.034 | [10] 0.017

Reference: the supplement of paper PMC10849652
